The source of these data is PubChem BioAssay AID624116 (National Center for Advancing Translational Sciences (NCATS), 2012).

Results filed as inconclusive are left out. Where a call stands in place of a potency, no number is given. Calls of active or inactive are those of the source. Calls follow the shape of the dose curve; as a rule, active = well fitted activation curve with a large enough effect; inconclusive = small, poorly fitted or top-dose-only effect; inactive = no such curve, though single readings can be large or run the other way.
Potency is read from the fitted curve at half-maximal effect.

This assay in a line: qHTS Assay for Rab9 Promoter Activators: Hit Validation Using Renilla Luciferase Read-Out for Rab9. The following applies: Huh7 Rab9 promoter Renilla luciferase reporter, 24 h; series mostly up to 76.9 µM. Put shortly: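 Huh7 cells stably carrying promoter-luciferase reporter, exposed to compound for 24 h at 37 deg C. Luminescence read 10 min after adding luciferase detection reagent at room temperature.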
On the technique in general: Quantitative high-throughput screening tests each substance at several concentrations.
For the molecule `COc1ccc(C)cc1N(C(=O)CNC(=O)c1ccco1)C(C(=O)NC1CCCC1)c1cccnc1` (stereo not drawn), the Potency result is “inactive”.

`N#C/C(=N\Nc1ccc(Cl)cc1)C(=N)N1CCCCC1`: the Potency entry was “inactive”.

As to `CCN(Cc1nc2cc(Cl)ccc2c(=O)[nH]1)C(=O)C1CC(=O)N(c2cccc3ccccc23)C1` (stereo not drawn), the Potency result was “inactive”.

`Cc1cccc(N2CCN(C(=S)c3ccccc3)CC2)c1`: the Potency entry was “inactive”.

Take `COc1ccccc1OCCCC(=O)NCc1ccco1`: the Potency entry is “inactive”.

With `CCCC(C)NC(=O)c1ccc(OCc2ccc(Cl)cc2)c(OC)c1` (stereo not drawn), the Potency entry is “inactive”.

For the molecule `Cc1nc(-c2ccc(S(=O)(=O)Oc3ccc(Cl)cc3Cl)s2)cs1`, the Potency entry is “inactive”.

Turning to `O=C(COc1ccccc1F)Nc1ccc(-c2nc3ccccc3s2)cc1`, the Potency result is “inactive”.

`COc1ccc(C(c2nnnn2CCc2ccccc2)N2CCN(C3CCCC3)CC2)cc1` (stereo not drawn): the Potency was 13 µM (active).

On to `COc1ccc(/C=C\C(=O)c2c(O)ccc3c(C)cc(=O)oc23)cc1OC`, for which the Potency result is “inactive”.

Turning to `CCN(CC(=O)N(CC(C)C)c1c(N)n(CC(C)C)c(=O)[nH]c1=O)Cc1nc2ccccc2c(=O)[nH]1`, the Potency entry was “inactive”.

For the molecule `COC(=O)c1ccccc1S(=O)(=O)NNC(=O)Nc1ccccc1`, the Potency entry was “inactive”.

As for `O=C(CCNC(=O)c1ccc(Br)o1)NCc1ccc(Cl)cc1`, the Potency entry was “inactive”.

Take `CN(C)C(=O)[C@H]1C[C@H]1[C@@H](O)[C@H](CO)NC(=O)[C@H](COCc1ccccc1)NC(=O)OC(C)(C)C`: the Potency entry was “inactive”.

`O=C(O)C1=CC[C@@H](c2ccc(Cl)cc2)N(S(=O)(=O)c2ccc(Cl)cc2)[C@H]1c1ccccc1`: the Potency is 14.6 µM (active).

`Cc1ccc(S(=O)(=O)N2CCN(c3cnn(C)c(=O)c3Cl)CC2)cc1`: the Potency entry is “inactive”.

As for `CC1CC(C)CN(CC(=O)N2CCOCC2)C1` (stereo not drawn), the Potency result is “inactive”.

For `COc1ccc(-c2csc(Nc3ncccn3)n2)cc1C`, the Potency entry was “inactive”.

For the molecule `CC(=O)Nc1ccc(NC(=O)COc2ncnc3ccccc23)cc1`, the Potency result was “inactive”.

On to `COC(=O)Nc1nc2ccc(Br)cc2s1`, for which the Potency result is “inactive”.

With `Cc1cccc(NC(=O)CSc2nc3ccccc3o2)c1`, the Potency result was “inactive”.

Consider `CCC(=O)NC(=S)Nc1ccc(N2CCOCC2)cc1`, for which the Potency result is “inactive”.

With `O=C(CCCN1C(=O)C(c2ccccc2)Oc2cccnc21)Nc1ccccc1Cl` (stereo not drawn), the Potency entry is “inactive”.

As for `O=C(C1COc2ccccc2O1)N1CCN(S(=O)(=O)c2ccccc2)CC1` (stereo not drawn), the Potency entry was “inactive”.

Take `Cn1c(CCN2CCN(c3ccccc3)CC2)nc2cc(NC(=O)c3ccco3)ccc21`: the Potency result is “inactive”.

In the case of `O=C(NC(=S)Nc1ccc(CN2CCCCC2)cc1)c1cc2ccccc2o1`, the Potency result is “inactive”.

On to `Cc1ccc(NC(=O)COC(=O)C2C3CC4OC(=O)C2C4C3)cc1Cl` (stereo not drawn), for which the Potency entry is “inactive”.

On to `CCN(C(=O)COC(=O)c1ccc(C=O)cc1)c1c(N)n(Cc2ccccc2)c(=O)[nH]c1=O`, for which the Potency result is “inactive”.

Take `CC1CCc2sc(C(=O)NNC(=S)NC3CC3)cc2C1` (stereo not drawn): the Potency entry was “inactive”.

On to `N#CC/C(N)=N/NC(=O)CCCNc1ncc(C(F)(F)F)cc1Cl`, for which the Potency result is “inactive”.

On to `O=C(CSc1nnc(-c2ccccn2)o1)Nc1ccccc1Cl`, for which the Potency result is “inactive”.

On to `CCCCn1c(Nc2ccc(OC)cc2)nc2ccccc21`, for which the Potency result was “inactive”.

For the molecule `O=C(NCCc1ccccc1)c1cc2ncc(Br)cn2n1`, the Potency result was “inactive”.

In the case of `COc1ccccc1CNC(=O)COc1ccc(C)cc1`, the Potency result was “inactive”.

As to `CC(=O)c1c(C)[nH]c(C(=O)Nc2cccc(S(=O)(=O)N(C)C)c2)c1C`, the Potency is 20.7 µM (active).

As for `CC(C)(C)C(=O)N/C(N)=N/c1nc2ccccc2o1`, the Potency entry is “inactive”.

With `Cc1ccc(CNC(=O)Nc2ccc(C)cc2)cc1`, the Potency entry is “inactive”.

In the case of `Cc1nn(CCCC(=O)NCc2ccc(F)cc2)c(C)c1[N+](=O)[O-]`, the Potency entry is “inactive”.
